The text below walks through data of PubChem BioAssay (Tox21).

“And” between values parts separate entries of the source, which are not always exact repeats. Equal values may be shown once. The source made the active and inactive calls. Unless noted, calls come from the whole dose curve; as a rule, active = well fitted curve in the direction sought with a large enough effect in the repeat runs; inconclusive = weak or mixed curves; inactive = no such curve, though single readings can be large; an effect the other way counts as inactive or inconclusive.

Test [1] can be described thus: qHTS assay to identify small molecule antagonists of the thyroid receptor (TR) signaling pathway - cell viability counter screen (AID 743064). Note: nearly all actives have a fitted effect of over 50% in size. Note: potency is the fitted concentration of half-maximal effect. In outline:
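GH3.TRE-Luc rat pituitary cells dosed after 4 hr plating, co-stimulated with T3 at 1 nM final, incubated 23.5 h at 37 C. Viability measured in the same wells by CellTiter-Fluor fluorescence after 30 min further at 37 C.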

The nature of test [2]: qHTS assay to identify small molecule antagonists of the thyroid receptor (TR) signaling pathway (AID 743065). Note: nearly all actives have a fitted effect of over 55% in size. Note: potency is the fitted concentration of half-maximal effect. In a few lines:
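GH3.TRE-Luc rat pituitary cells (two TREs driving luciferase) were dosed with compound, then stimulated with 1 nM T3 (final) for 23.5 h at 37 C. ONE-Glo luminescence was the read-out, with CellTiter-Fluor fluorescence as the cytotoxicity counter-screen.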
In general terms: In qHTS, concentration-response curves come from the screen itself.

Test [3] addresses Estrogen receptor (Homo sapiens) (UniProt P03372). The test is described as follows: qHTS assay to identify small molecule antagonists of the estrogen receptor alpha (ER-alpha) signaling pathway (AID 743069; active = well fitted curve in the direction sought with a large enough effect in the signal ratio in the repeat runs, not every such curve was filed as active; inconclusive = weak or mixed curves, or effect the other way; inactive = no such curve, though single readings can be large or run the other way; the % refers to the signal ratio; note: potency is the fitted concentration of half-maximal effect). In a few lines: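 In this cell-based reporter format, GripTite HEK293 cells harbouring ER-alpha-UAS-bla were grown overnight with 2% charcoal-stripped FBS, dosed with DMSO-dissolved compounds, then challenged with 17beta-estradiol. After 18 hr at 37C, beta-lactamase activity was detected by FRET fluorescence.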

The target is the same in test [4]. Kind of test: qHTS assay to identify small molecule agonists of the estrogen receptor alpha (ER-alpha) signaling pathway (AID 743075; calls by dose curve; note: potency is the fitted concentration of half-maximal effect).
Test [5] shares this target. Kind of test: qHTS assay to identify small molecule agonists of the estrogen receptor alpha (ER-alpha) signaling pathway using the BG1 cell line (AID 743079). Note: nearly all actives have a fitted effect of over 20% in size. The following applies: BG1Luc4E2 cells, ERE-luciferase agonist, 22 h; activation: at 70.3 µM (top of the series).
Test [6] concerns thyroid hormone receptor (rat, GH3 cells). Kind of test: qHTS assay to identify small molecule agonists of the thyroid receptor (TR) signaling pathway (AID 743066; calls by dose curve).
Test [7] is described as follows: qHTS assay to identify small molecule antagonists of the estrogen receptor alpha (ER-alpha) signaling pathway using the BG1 cell line - cell viability counter screen (AID 743081).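 Note: compound given together with 17beta-estradiol as the ER stimulus; nearly all actives have a fitted effect of over 45% in size.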 Note: potency is the fitted concentration of half-maximal effect.
A further test deals with Aromatase (Homo sapiens) (UniProt P11511). The test is described as follows: qHTS assay to identify aromatase inhibitors (AID 743083). Note: nearly all actives have a fitted effect of over 55% in size. Note: potency is the fitted concentration of half-maximal effect.
Chain of Aromatase (Homo sapiens) (P11511 whole entry, looked up): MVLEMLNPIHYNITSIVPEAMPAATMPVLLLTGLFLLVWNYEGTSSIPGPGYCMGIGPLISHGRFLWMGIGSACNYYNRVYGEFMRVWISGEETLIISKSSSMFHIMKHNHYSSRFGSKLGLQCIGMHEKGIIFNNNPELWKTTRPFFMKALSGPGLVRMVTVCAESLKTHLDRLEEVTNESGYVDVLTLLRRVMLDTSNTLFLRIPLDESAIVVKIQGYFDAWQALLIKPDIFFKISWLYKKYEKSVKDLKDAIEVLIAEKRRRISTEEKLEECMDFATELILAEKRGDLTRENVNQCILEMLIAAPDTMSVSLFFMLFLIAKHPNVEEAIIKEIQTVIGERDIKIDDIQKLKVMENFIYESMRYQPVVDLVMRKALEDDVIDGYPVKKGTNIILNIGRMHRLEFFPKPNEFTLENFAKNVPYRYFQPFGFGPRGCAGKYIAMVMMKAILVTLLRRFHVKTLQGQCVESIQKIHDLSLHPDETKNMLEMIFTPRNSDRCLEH
Test [8] is described as follows: qHTS assay to identify small molecule antagonists of the estrogen receptor alpha (ER-alpha) signaling pathway - cell viability counter screen (AID 743074; calls by dose curve; note: nearly all actives have a fitted effect of over 45% in size).
Test [9] is described as follows: qHTS assay to identify small molecule antagonists of the estrogen receptor alpha (ER-alpha) signaling pathway using the BG1 cell line (AID 743080; calls by dose curve;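 note: BG1 cells stimulated with 17beta-estradiol alongside compound; nearly all actives have a fitted effect of over 25% in size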; note: potency is the fitted concentration of half-maximal effect). In outline:
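Luciferase inhibition measured with ONE-Glo after 30 min at RT in BG1Luc4E2 cells given test compounds and 17beta-estradiol for 21.5 h at 37 C; CellTiter-Fluor viability read in the same wells beforehand.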

Chain of Estrogen receptor (Homo sapiens) (P03372 whole entry, looked up): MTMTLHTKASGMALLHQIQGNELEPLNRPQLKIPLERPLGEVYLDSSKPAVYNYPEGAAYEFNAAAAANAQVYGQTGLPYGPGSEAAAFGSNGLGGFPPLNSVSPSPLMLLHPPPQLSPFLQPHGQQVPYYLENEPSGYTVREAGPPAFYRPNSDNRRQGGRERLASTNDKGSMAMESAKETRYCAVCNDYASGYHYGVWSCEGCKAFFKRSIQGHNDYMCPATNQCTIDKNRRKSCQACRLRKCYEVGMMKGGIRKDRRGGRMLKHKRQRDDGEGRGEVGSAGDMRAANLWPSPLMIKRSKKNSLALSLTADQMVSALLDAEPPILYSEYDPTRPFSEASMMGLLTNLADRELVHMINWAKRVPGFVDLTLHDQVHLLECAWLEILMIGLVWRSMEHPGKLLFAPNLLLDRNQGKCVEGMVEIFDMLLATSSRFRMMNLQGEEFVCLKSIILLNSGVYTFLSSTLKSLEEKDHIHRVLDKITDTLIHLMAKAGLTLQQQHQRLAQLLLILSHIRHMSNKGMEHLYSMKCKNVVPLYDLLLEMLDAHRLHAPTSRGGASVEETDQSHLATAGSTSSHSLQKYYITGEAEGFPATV

On to `CC(C)N1CCN(c2ccc(OC[C@H]3CO[C@](Cn4cncn4)(c4ccc(Cl)cc4Cl)O3)cc2)CC1`, for which the Potency in test [1] was 6.39 µM (active); in test [2], 4.52 µM (active). In addition, the Potency entry in [3], in test [4] and in [5] was “inactive” throughout.
In the case of `CO[C@H]1C=CO[C@@]2(C)Oc3c(C)c(O)c4c(O)c(c5c(nc6cc(C)ccn65)c4c3C2=O)NC(=O)/C(C)=C\C=C[C@H](C)[C@H](O)[C@@H](C)[C@@H](O)[C@@H](C)[C@H](OC(C)=O)[C@@H]1C`, the Potency entry in test [1], in test [2], in test [6] and in [7] was “inactive” throughout.
`CCCCCC(O)/C=C/C=O` (configuration not stated): the Potency result (in test [1]; in [2]; in [6]; in test [7]; with Aromatase (Homo sapiens)) was “inactive” each time.
For the compound `CCN(CC)CCCC(C)Nc1cc(/C=C/c2ccccc2Cl)nc2cc(Cl)ccc12` (configuration not stated), the Potency in [1] was 26.6 µM (active); in test [2] it was 29.8 µM (active). The Potency entry in test [3], in test [8], in test [4], in [5] and in test [9] was “inactive” in each case.
Consider `COC(=O)C1=C(C)NC(C)=C(C(=O)O[C@H]2CCN(Cc3ccccc3)C2)[C@H]1c1cccc([N+](=O)[O-])c1`, for which the Potency in test [1] was 13.3 µM (active); in test [2] it was 18.8 µM (active); in [3], 26.8 µM [inhibitor] (active). Besides, the Potency entry (in test [8]; in test [4]; in test [5]; in test [9]; in the test with Aromatase (Homo sapiens)) was “inactive” in each case.
`Clc1cc(Cl)c(OCC#CI)cc1Cl`: the Potency in [1] is 7.5 µM (active); in test [2], 6.68 µM (active); with Aromatase (Homo sapiens) it was 16.8 µM (active). The Potency entry in test [3], in test [8], in [4] and in [7] was “inactive” in each case.
With `Cc1cccc(C)c1NC(=O)NC1=CCCN1C`, the Potency entry (in test [1]; in test [2]; in [6]; in test [7]; in the test with Aromatase (Homo sapiens)) was “inactive” in each case.
Turning to `O=C(NOC[C@H](O)CO)c1ccc(F)c(F)c1Nc1ccc(I)cc1F`, the Potency result in test [1], in [2], in test [6], in test [4], in test [5] and in test [9] was “inactive” throughout. Further, the Potency result (in test [7]; with Aromatase (Homo sapiens)) was “inactive” in each case.
With `CCN(CC)CCC(=O)N1c2ccccc2Sc2ccc(Cl)cc21`, the Potency in test [1] was 23.7 µM (active); in [2], 26.6 µM (active). Further, the Potency result (in [3]; in test [8]; in test [4]; in [9]; with Aromatase (Homo sapiens)) was “inactive” in each case.
For `Cc1cc(O)c2c(c1)O[C@@]1(C)CC[C@H]3C(C)(C)CCCC34CO[C@@H]2[C@H]41` (some centres not stated), the Potency in [1] was 18.8 µM (active); in test [2], 13.3 µM (active); in [9], 26.6 µM (active); with Aromatase (Homo sapiens), 26.6 µM (active). The Potency result in test [3], in test [8], in test [4] and in test [7] was “inactive” throughout.
Consider `C=C1CC[C@@H]2[C@](C)(CO)[C@H](O)CC[C@@]2(C)[C@@H]1C/C=C1/C(=O)OC[C@H]1O`, for which the Potency in test [1] was 21.1 µM (active); in test [2], 23.7 µM (active). The Potency result (in test [3]; in [8]; in test [4]; in test [5]; in test [7]; in the test with Aromatase (Homo sapiens)) was “inactive” throughout.
Consider `CCOC(=O)[C@H](CCc1ccccc1)N[C@@H](C)C(=O)N1CC2(C[C@H]1C(=O)O)SCCS2`, for which the Potency entry (in test [1]; in test [2]; in test [6]; in [7]; in the test with Aromatase (Homo sapiens)) was “inactive” in each case.
Regarding `C/C1=C2N=C(/C=C3N=C(/C(C)=C4\[N-]C(C(CC(N)=O)C4(C)CCC(=O)NCC(C)OP(=O)([O-])OC4C(CO)OC(n5cnc6cc(C)c(C)cc65)C4O)C4(C)N=C1C(CCC(N)=O)C4(C)CC(N)=O)C(CCC(N)=O)C\3(C)C)C(CCC(N)=O)C/2(C)CC(N)=O.[CH3-].[Co+3]` (configuration not stated), the Potency in [1] was 29.8 µM (active); in test [2], 11.9 µM (active); in the test with Aromatase (Homo sapiens), 13.3 µM (active). Further, the Potency entry in test [6] was “inactive”.
For `C=C1C(=C/C=C2\CCC[C@]3(C)[C@@H]([C@H](C)/C=C/[C@H](C)C(C)C)CC[C@@H]23)C[C@@H](O)C[C@@H]1O`, the Potency in [1] and in test [2] was 29.8 µM (active) throughout. Moreover, the Potency result in test [6], in [4] and in test [5] was “inactive” in each case.
`N#Cc1ccc2c(c1)N(CCCN1CCC(O)CC1)c1ccccc1S2`: the Potency in test [1] is 9.44 µM (active); in [2] it was 21.1 µM (active). The Potency entry in test [3], in [8], in [4], in test [5], in [9] and in [7] was “inactive” each time. In addition, the Potency entry in the test with Aromatase (Homo sapiens) was “inactive”.
On to `CC(C)(C)NC[C@H](O)COc1ccccc1C1CCCC1`, for which the Potency is 9.02 µM (active) in test [1] and 12.7 µM (active) in test [2]. Also, the Potency entry (in [3]; in test [8]; in test [4]; in [5]; in test [9]; in the test with Aromatase (Homo sapiens)) was “inactive” in each case.
Turning to `CCC(c1ccccc1)c1noc(CCN(CC)CC)n1` (configuration not stated), the Potency result (in test [1]; in test [2]; in test [6]; in test [7]; with Aromatase (Homo sapiens)) was “inactive” each time.
On to `CC(=O)[C@]1(O)Cc2c(O)c3c(c(O)c2[C@@H](O[C@H]2C[C@H](N)[C@H](O)[C@H](C)O2)C1)C(=O)c1c(O)cccc1C3=O`, for which the Potency in test [1] is 150 nM (active) and 188 nM (active); in test [2], 0.119 µM (active); in test [3], 10.7 µM [inconclusive] (active); in [4] it was 3.38 µM [inconclusive] (active) and 6.01 µM [inconclusive] (active); in [7], 18.8 µM (active) and 23.7 µM (active); with Aromatase (Homo sapiens) it was 3.35 µM (active). For the same compound, the Potency result in test [8] was “inactive”.
Consider `CC(=O)O[C@H]1CC[C@@]2(C)C(=CC[C@H]3[C@@H]4CC[C@H](C(C)=O)[C@@]4(C)CC[C@@H]32)C1`, for which the Potency entry (in test [1]; in [2]; in [6]; in [9]; in test [7]; with Aromatase (Homo sapiens)) was “inactive” in each case. Also, the Potency in test [4] was 16.9 µM [inconclusive] (active).
